From PubChem BioAssay (Tox21)
“And” between values parts separate entries of the source, which are not always exact repeats. Equal entries are not always repeated. Records with an inconclusive call do not appear. Some compounds were tested as several samples or in several runs, with calls that do not always agree. The source made the active and inactive calls. Unless noted, calls follow the shape of the full dose curve.

How the values were obtained:
[1] = Nuclear factor erythroid 2-related factor 2/antioxidant responsive element (Nrf2/ARE) small molecule agonists: qHTS cell viability counter screen in human keratinocytes (AID 1919968; active = well fitted curve in the direction sought with a large enough effect in the repeat runs; an effect the other way counts as inactive or inconclusive; also: nearly all actives have a fitted effect of over 55% in size)
Method in brief: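 Stably transfected HaCaT (KeratinoSens), 1,500/well. Test agents in DMSO were applied for 23 h, 37 C/5% CO2. CellTiter-Fluor was incubated 1 h before the fluorescence read.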

[2] = molecular target: KiSS-1 receptor (Homo sapiens) (UniProt Q969F8); experiment: Human kisspeptin (KISS1R) small molecule agonists, calcium flux assay in KISS1R-HEK293 cells (AID 1920064; active = well fitted curve in the direction sought with a large enough effect in the repeat runs; an effect the other way counts as inactive or inconclusive)
Method in brief: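 After overnight (18 h) culture at 37 C/5% CO2, human KISS1R-HEK293 cells received calcium dye for 1 h, then test compound; emission at 540 nm (excitation 480 nm) was tracked for 3 min.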

[3] = G protein-coupled receptor (GPCR) small molecule agonists, calcium flux assay: HEK293 wild type cell line counter screen (AID 1920065); also: potency is read from the fitted curve at half-maximal effect
Method in brief: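 Following 18 h incubation at 37 C/5% CO2, plates got calcium dye for 1 h; compounds, ATP or DMSO were then pinned in and fluorescence followed kinetically (480/540 nm).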

[4] = p53 small molecule agonists, cell-based qHTS assay (AID 1963582; active = well fitted activation curve with a large enough effect in the signal ratio in the repeat runs, not every such curve was filed as active; the % refers to the signal ratio)
Method in brief: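 Measured: fluorescence from cleaved LiveBLAzer substrate. System: p53RE-bla cells, 16 h compound treatment at 37 C, 2 h substrate step at room temperature.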

[5] = cAMP Responsive Elements (CRE) small molecule agonists, cell-based qHTS assay (AID 1963590)
Method in brief: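 Test agents in DMSO were incubated 3 h at 37 C/5% CO2 with CRE-bla HEK 293T cells seeded 18 h earlier; LiveBLAzer B/G FRET substrate was added and read after 2 h at room temperature.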

[6] = molecular target: Beta-2 adrenergic receptor (Homo sapiens) (UniProt P07550); experiment: Adrenergic beta2 receptor (ADRB2) small molecule antagonists, cell-based qHTS assay (AID 1963592); also: nearly all actives have a fitted effect of over 50% in size; also: potency is read from the fitted curve at half-maximal effect
Method in brief: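 Assay format: CHO-ADRB2 cells, 18-20hr seeding at 37C/5% CO2, then compound plus 1nM isoproterenol agonist mix for 0.5hr RT. Homogeneous time-resolved fluorescence cAMP detection after 1hr, expressed as 665/615 nm ratio.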

[7] = molecular target: Beta-2 adrenergic receptor (Homo sapiens) (UniProt P07550); experiment: Adrenergic beta2 receptor (ADRB2) small molecule agonists, cell-based qHTS assay (AID 1963593);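 also: CHO cells stably overexpressing human ADRB2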
Method in brief: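 CHO cells stably over-expressing ADRB2 were plated overnight at 37C, then dosed with compounds plus a stimulation mix containing 100uM IBMX and 25uM Ro-20-1724 for 0.5hr at room temperature. cAMP was measured by HTRF competition, 1hr.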

[8] = molecular target: D(2) dopamine receptor (Homo sapiens) (UniProt P14416); experiment: Dopamine D2 receptor (DRD2) small molecule agonists, cell-based qHTS assay (AID 1963594); also: nearly all actives have a fitted effect of over 35% in size; also: potency is read from the fitted curve at half-maximal effect
Method in brief: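 HEK293 cells stably expressing human DRD2, pre-treated with PDE inhibitor Ro20-1724 (0.1 mM final) and compound 10 min at room temperature, then stimulated with NKH477 (200nM […]) for 30 min. cAMP read by HTRF (665/620 nm).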

[9] = molecular target: D(2) dopamine receptor (Homo sapiens) (UniProt P14416); experiment: Dopamine D2 receptor (DRD2) small molecule antagonists, cell-based qHTS assay (AID 1963595; active = well fitted inhibition curve with a large enough effect in the signal ratio in the repeat runs, with a control signal flat; the % refers to the signal ratio)
Method in brief: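 HEK293 cells stably expressing DRD2, preincubated with 0.1 mM Ro20-1724 and compounds 10 min, were stimulated with 200 nM NKH477 plus 12 nM quinpirole for 30 min at room temperature; cAMP measured by HTRF (665/620 nm).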

[10] = molecular target: Gonadotropin-releasing hormone receptor (Homo sapiens) (UniProt P30968); experiment: Human gonadotropin-releasing hormone receptor (GnRHR) small molecule agonists, calcium flux assay in GnRHR-HEK293 cells (AID 1920063); also: nearly all actives have a fitted effect of over 35% in size
Method in brief: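 Stable human GnRHR HEK293 line. 18 h plating, then calcium dye for 1 h at 37 C. Agonist-mode compound addition from DMSO stocks; fluorescence monitored 3 min.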

[11] = p53 small molecule agonists, cell-based qHTS assay with human liver microsomes (AID 1963577);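 also: p53 response element beta-lactamase reporter cells with liver microsomes plus NADPH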
Method in brief: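 Reporter activation was measured by LiveBLAzer fluorescence intensity in p53RE-bla cells, which had been exposed to compounds for 16 h at 37 C alongside 0.5 mg/mL human liver microsomes and 0.5 mg/mL NADPH (final concentrations).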

[12] = p53 small molecule agonists, cell-based qHTS assay with rat liver microsomes (AID 1963578)
Method in brief: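 Compound in DMSO added to p53RE-bla cells 5 h post-plating; rat microsomes/NADPH 0.5 mg/mL final; 16 h, 37 C; LiveBLAzer 2 h RT.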

[13] = p53 small molecule agonists, cell-based qHTS assay with human liver microsomes: qHTS cell viability counter screen (AID 1963579); also: nearly all actives have a fitted effect of over 45% in size
Method in brief: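 HLM-supplemented (0.5 mg/mL final) and NADPH-supplemented (0.5 mg/mL final) p53RE-bla cultures, 4,000 cells per well, were dosed with compounds in DMSO for 16 h at 37 C; luminescent ATP detection (CellTiter-Glo, 30 min, room temperature) quantified surviving cells.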

[14] = p53 small molecule agonists, cell-based qHTS assay with rat liver microsomes: qHTS cell viability counter screen (AID 1963580); also: nearly all actives have a fitted effect of over 45% in size
Method in brief: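 After the beta-lactamase ratio was read, CellTiter-Glo was added to the same wells and luminescence measured at 30 min; cells had been treated 16 h at 37 C with compounds, rat liver microsomes and NADPH (0.5 mg/mL final each).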

[15] = p53 small molecule agonists, cell-based qHTS assay: qHTS cell viability counter screen (AID 1963581); also: nearly all actives have a fitted effect of over 45% in size
Method in brief: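 qHTS counter screen: 16 h compound exposure at 37 C of p53RE-bla HCT-116 cells (4,000 per well, seeded 5 h prior), cell viability by ATP luminescence.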

[16] = molecular target: 5-hydroxytryptamine receptor 2A (Homo sapiens) (UniProt P28223); experiment: 5-hydroxytryptamine receptor 2A (HTR2A) small molecule antagonists, cell-based qHTS assay (AID 1963586); also: nearly all actives have a fitted effect of over 45% in size
Method in brief: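 CHO cells stably expressing human HTR2A were plated for 18 h at 37 C, then loaded with calcium dye for 1 h. Compounds were preincubated 5 min at room temperature before DOI (4 nM solution) was added. Kinetic fluorescence was read for 3 min.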

[17] = molecular target: 5-hydroxytryptamine receptor 2A (Homo sapiens) (UniProt P28223); experiment: 5-hydroxytryptamine receptor 2A (HTR2A) small molecule agonists, cell-based qHTS assay (AID 1963587); also: nearly all actives have a fitted effect of over 30% in size; also: potency is read from the fitted curve at half-maximal effect
Method in brief: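 CHO cells stably expressing human HTR2A, plated 18 h, loaded with calcium dye 1 h at 37 C. Agonist mode: compounds added and intracellular calcium fluorescence recorded kinetically for 2 min at 1 sec intervals.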

[18] = molecular target: Muscarinic acetylcholine receptor M1 (Homo sapiens) (UniProt P11229); experiment: Cholinergic receptor muscarinic 1 (CHRM1) small molecule antagonists, cell-based qHTS assay (AID 1963588); also: nearly all actives have a fitted effect of over 40% in size; also: potency is read from the fitted curve at half-maximal effect
Method in brief: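 Compounds were tested at 15 concentrations in three independent runs. Dye-loaded CHRM1-CHO cells were exposed 5 min at room temperature before stimulation by acetylcholine added at 50nM. Intracellular calcium was read kinetically on FDSS for 3 min.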

[19] = molecular target: Muscarinic acetylcholine receptor M1 (Homo sapiens) (UniProt P11229); experiment: Cholinergic receptor muscarinic 1 (CHRM1) small molecule agonists, cell-based qHTS assay (AID 1963589); also: nearly all actives have a fitted effect of over 35% in size; also: potency is read from the fitted curve at half-maximal effect
Method in brief: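 Kinetic fluorescence (1 s intervals) of calcium-sensitive dye in human M1 CHO cells after compound addition; cells pre-incubated 18 h at 37 C/5% CO2 and dye-loaded 1 h.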

[20] = cAMP Responsive Elements (CRE) small molecule antagonists, cell-based qHTS assay (AID 1963591; active = well fitted inhibition curve with a large enough effect in the signal ratio in the repeat runs, not every such curve was filed as active; the % refers to the signal ratio)
Method in brief: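 Reporter line CRE-bla HEK 293T in dialyzed-FBS DMEM; cells preincubated 18 h, treated 3 h with compound plus NKH477 (0.25 uM final); LiveBLAzer FRET, 2 h RT.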

Measured: Potency

Muscarinic acetylcholine receptor M1 (Homo sapiens), sequence (P11229 whole entry, looked up): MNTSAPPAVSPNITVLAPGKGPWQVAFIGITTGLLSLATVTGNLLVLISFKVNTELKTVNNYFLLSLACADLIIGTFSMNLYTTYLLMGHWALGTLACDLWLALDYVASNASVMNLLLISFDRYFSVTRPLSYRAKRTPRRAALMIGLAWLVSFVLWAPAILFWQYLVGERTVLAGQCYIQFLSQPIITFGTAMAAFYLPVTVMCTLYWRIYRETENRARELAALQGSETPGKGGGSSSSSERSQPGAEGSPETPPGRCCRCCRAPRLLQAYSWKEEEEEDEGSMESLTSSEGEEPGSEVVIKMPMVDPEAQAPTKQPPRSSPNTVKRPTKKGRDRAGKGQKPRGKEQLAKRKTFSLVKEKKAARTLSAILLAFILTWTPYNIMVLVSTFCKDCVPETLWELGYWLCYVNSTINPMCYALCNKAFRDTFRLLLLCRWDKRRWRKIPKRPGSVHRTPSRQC
KiSS-1 receptor (Homo sapiens), sequence (Q969F8 whole entry, looked up): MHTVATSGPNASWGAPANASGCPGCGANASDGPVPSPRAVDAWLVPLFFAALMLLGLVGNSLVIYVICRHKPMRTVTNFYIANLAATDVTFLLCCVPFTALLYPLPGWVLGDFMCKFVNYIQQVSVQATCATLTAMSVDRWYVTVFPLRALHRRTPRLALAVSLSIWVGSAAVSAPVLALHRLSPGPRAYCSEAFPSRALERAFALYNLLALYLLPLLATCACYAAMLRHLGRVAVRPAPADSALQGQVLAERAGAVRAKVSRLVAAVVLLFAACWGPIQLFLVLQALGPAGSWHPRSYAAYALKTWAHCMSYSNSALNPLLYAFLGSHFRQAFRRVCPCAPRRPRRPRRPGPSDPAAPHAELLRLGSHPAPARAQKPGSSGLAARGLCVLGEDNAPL
5-hydroxytryptamine receptor 2A (Homo sapiens), sequence (P28223 whole entry, looked up): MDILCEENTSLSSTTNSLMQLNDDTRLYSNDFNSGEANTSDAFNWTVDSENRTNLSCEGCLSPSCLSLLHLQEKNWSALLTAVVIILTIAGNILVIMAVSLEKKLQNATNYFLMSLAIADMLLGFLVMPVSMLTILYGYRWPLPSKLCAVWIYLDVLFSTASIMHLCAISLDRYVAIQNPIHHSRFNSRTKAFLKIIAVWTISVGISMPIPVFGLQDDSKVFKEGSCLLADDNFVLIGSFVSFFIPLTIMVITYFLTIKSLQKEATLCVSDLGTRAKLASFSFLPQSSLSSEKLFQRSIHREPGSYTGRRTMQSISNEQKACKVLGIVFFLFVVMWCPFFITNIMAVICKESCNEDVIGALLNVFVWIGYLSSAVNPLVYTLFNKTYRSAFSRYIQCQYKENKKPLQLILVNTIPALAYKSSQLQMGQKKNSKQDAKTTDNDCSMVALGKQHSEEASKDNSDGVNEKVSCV
Gonadotropin-releasing hormone receptor (Homo sapiens), sequence (P30968 whole entry, looked up): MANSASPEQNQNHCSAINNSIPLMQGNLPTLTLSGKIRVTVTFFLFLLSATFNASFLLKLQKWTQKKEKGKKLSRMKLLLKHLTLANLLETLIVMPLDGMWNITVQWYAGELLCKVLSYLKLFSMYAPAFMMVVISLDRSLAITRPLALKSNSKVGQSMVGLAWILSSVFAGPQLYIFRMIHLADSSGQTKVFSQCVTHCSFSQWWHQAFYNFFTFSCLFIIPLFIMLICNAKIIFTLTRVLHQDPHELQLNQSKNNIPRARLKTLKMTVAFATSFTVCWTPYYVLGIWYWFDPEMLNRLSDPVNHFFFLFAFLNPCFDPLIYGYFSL
Beta-2 adrenergic receptor (Homo sapiens), sequence (P07550 whole entry, looked up): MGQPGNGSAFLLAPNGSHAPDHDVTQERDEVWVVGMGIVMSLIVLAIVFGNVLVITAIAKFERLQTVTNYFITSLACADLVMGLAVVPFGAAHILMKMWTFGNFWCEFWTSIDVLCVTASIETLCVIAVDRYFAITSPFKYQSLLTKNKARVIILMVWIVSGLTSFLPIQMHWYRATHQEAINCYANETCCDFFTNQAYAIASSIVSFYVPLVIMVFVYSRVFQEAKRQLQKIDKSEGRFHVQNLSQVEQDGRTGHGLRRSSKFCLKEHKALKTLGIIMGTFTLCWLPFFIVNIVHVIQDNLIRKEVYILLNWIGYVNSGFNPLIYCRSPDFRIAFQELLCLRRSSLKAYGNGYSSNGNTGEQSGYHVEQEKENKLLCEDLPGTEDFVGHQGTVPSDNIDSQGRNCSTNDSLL
D(2) dopamine receptor (Homo sapiens), sequence (P14416 whole entry, looked up): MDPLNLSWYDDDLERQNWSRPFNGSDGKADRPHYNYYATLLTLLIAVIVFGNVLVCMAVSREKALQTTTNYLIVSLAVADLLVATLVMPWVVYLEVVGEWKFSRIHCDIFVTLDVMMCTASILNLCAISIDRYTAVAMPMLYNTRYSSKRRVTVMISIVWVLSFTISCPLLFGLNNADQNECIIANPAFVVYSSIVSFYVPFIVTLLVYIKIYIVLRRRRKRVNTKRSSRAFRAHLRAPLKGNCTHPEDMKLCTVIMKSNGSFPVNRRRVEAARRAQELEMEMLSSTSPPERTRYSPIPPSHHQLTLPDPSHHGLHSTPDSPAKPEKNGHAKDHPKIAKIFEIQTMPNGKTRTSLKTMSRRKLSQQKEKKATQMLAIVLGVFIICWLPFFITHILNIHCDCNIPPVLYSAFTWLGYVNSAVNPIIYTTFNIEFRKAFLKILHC

CN/C(=C\[N+](=O)[O-])NCCSCc1ccc(CN(C)C)o1
inactive and 17.4 µM (active): [8]
inactive: [1] | [2] | [3] | [4] | [5] | [6] | [7] | [9]

CC1CCCC(=O)C1=O (configuration not stated)
not listed: [20]
inactive: all other assays above

OCCCCl
not listed: [9]
inactive: all other assays above

CCC(C(=O)NC(N)=O)c1ccccc1 (configuration not stated)
not listed: [7] | [8]
inactive: all other assays above

O=C1OC2(c3ccccc31)c1cc(Br)c(O)c(Br)c1Oc1c2cc(Br)c(O)c1Br
active: [3] 35.2 µM and 35.7 µM and 16.9 µM | [17] 22.2 µM and 1.59 µM and 19 µM | [6] 62 µM and 62.8 µM and 21.1 µM | [8] 62 µM and 60.5 µM and 29.8 µM
inactive: [1] | [13] | [14] | [16] | [18]

Cc1occc1S
not listed: [7] | [20]
inactive: all other assays above

O=C1c2c(O)ccc(Nc3ccc(CCO)cc3)c2C(=O)c2c([N+](=O)[O-])ccc(O)c21
not listed: [5] | [6] | [7] | [8] | [9] | [20]
inactive: all other assays above

CCOc1ccc2c(c1)C(C)=CC(C)(C)N2
54.7 µM (active) and inactive: [17] | [19]
not listed: [2] | [6] | [7] | [9] | [10] | [12] | [20]
inactive: all other assays above

CCOC(=O)CCC(C)=O
not listed: [7]
inactive: all other assays above

CCOCCOCCOCCO
inactive: all assays above

C=C(C)C(=O)OCCOCCOCCOC(=O)C(=C)C
not listed: [5] | [7] | [20]
inactive: all other assays above

CCCCCCCC(=O)N(C)C
not listed: [2] | [10]
inactive: all other assays above

CCCCCCCCCCCC[N+](C)(C)CCCS(=O)(=O)[O-]
active: [18] 33.8 µM
not listed: [9]
inactive: all other assays above

NC1CCCCC1N (configuration not stated)
not listed: [5] | [7] | [8] | [17]
inactive: all other assays above

OC1CCCCCCCCCCC1
active: [17] 6.23 µM
not listed: [7]
inactive: all other assays above

CCCC(=O)OCc1ccccc1
inactive: all assays above
